{"source": "PubChem BioAssay AID1026", "about": "(Columbia University Molecular Screening Center, 2008)", "biological_target": "Bifunctional epoxide hydrolase 2 (Homo sapiens) (UniProt P34913)", "sequence (P34913 whole entry, looked up)": "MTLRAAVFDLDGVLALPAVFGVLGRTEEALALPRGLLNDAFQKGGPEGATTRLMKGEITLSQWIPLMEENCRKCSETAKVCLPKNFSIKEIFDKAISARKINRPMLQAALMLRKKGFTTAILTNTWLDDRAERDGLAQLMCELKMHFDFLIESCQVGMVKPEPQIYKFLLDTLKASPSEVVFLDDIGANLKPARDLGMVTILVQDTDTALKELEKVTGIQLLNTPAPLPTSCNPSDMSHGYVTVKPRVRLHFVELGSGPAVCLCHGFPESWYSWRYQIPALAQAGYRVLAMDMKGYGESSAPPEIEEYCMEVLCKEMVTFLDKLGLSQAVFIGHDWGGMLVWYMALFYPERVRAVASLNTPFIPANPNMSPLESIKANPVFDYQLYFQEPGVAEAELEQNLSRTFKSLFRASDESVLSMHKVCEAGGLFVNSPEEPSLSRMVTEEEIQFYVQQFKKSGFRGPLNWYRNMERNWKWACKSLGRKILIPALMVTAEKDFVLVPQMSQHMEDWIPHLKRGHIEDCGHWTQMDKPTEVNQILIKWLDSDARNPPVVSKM", "experiment": "sEH inhibitor concentration-response potency, dose response, biochemical, human sEH, fluorescence, Infinite200 (AID 1026)", "settings": "recombinant human sEH, fluorogenic substrate, at 0.2 µM, active compounds read high", "note": "Unmarked numbers belong to inactive results. How the calls were made is not given here.", "data": [{"smiles": "CC(Cc1ccccc1)NC(=O)NC(C)Cc1ccccc1", "note": "(stereo unspecified)", "values": [{"measurement": "inhibition", "result": 71.6, "unit": "%"}]}]}
